The values that follow come from PubChem BioAssay.

A short description of test [1]: viability loss in pontine glioma line – cell-based, SU-DIPG-XVII, MIPE5.0, CellTiter-Glo, qHTS, dose response (AID 1347060; cut-off not given, nearly all actives have AC50 up to about 26 µM;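 as to AC50: cells exposed to compound for 48 hours before viability readout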). Particulars: CellTiter-Glo ATP luminescence.
Test [2] in a line: viability loss in pontine glioma line – cell-based, SU-DIPG-XIII, MIPE4.0, CellTiter-Glo, qHTS, dose response (AID 1347061; cut-off not given, nearly all actives have AC50 up to about 37 µM;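 also: cells exposed to compound for 48 hours before readout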). The settings on record: CellTiter-Glo ATP luminescence.
Test [3] is described as follows: viability loss in pontine glioma line – cell-based, JHH-DIPG-1, MIPE4.0, CellTiter-Glo, qHTS, dose response (AID 1347062; cut-off not given, nearly all actives have AC50 up to about 27 µM;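 as to AC50: cells exposed to compound for two days before readout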). Particulars: JHH-DIPG-1 viability, CellTiter-Glo ATP luminescence.
Test [4] in a line: viability loss in pontine glioma line – cell-based, SU-DIPG-IV, MIPE4.0, CellTiter-Glo, qHTS, dose response (AID 1347063; cut-off not given, nearly all actives have AC50 up to about 30 µM;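 also: compound exposure lasted 48 hours before the viability readout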). Particulars: CellTiter-Glo ATP luminescence.
Test [5] is described as follows: growth inhibition of DIPG cells – cell-based, MIPE4.0 library, CellTiter-Glo luminescence, qHTS (AID 1347066; cut-off not given, nearly all actives have AC50 up to about 30 µM;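 also: cells exposed to compound for 48 hours before readout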). The settings on record: SU-DIPG-VI viability, CellTiter-Glo ATP luminescence.
A short description of test [6]: JHH-DIPG-1 glioma cell viability, MIPE5.0 library, CellTiter-Glo luminescence, qHTS (AID 1347067; cut-off not given, nearly all actives have AC50 up to about 26 µM;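 also: cells exposed to compound for 48 hours before readout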). The settings on record: JHH-DIPG-1 glioma viability, CellTiter-Glo ATP luminescence.
Test [7] in a line: growth inhibition of DIPG cells – cell-based, MIPE5.0 library, qHTS (AID 1347068; cut-off not given, nearly all actives have IC50 up to about 30 µM;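 as to IC50: cells exposed to compound for 48 hours before viability readout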). Particulars: SU-DIPG-XXV viability.
Test [8] has as its system Aerobactin synthetase IucA (Klebsiella pneumoniae). Kind of test: inhibition of K. pneumoniae IucA enzyme – biochemical, Tocris library, absorbance (AID 1345561).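 Also: 100% = enzyme without compound and 0% = no enzyme.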 The settings on record: purified IucA enzyme assay, absorbance (OD) read-out; hits give low values;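 tested at 8 µM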.
Test [9] is described as follows: signal quenchers or enhancers, Cy5 substrate/SSB – biochemical, NIH Clinical Collection, E. coli SSB, artefact control for HCV NS3 helicase inhibitor project (AID 743268). The settings on record: Cy5-oligo bound E. coli SSB, fluorescence interference.
The test system of test [10] is Hepatitis C virus NS3 helicase. The experiment in a line: blockers of NS3h binding to DNA – biochemical, fluorescence polarization, NIH Clinical Collection, primary screen (AID 743270). Particulars: NS3 helicase binding to Cy5-dT15 DNA, hits give high values, concentration not given here.
Test [11] concerns the target Single-stranded DNA-binding protein (Escherichia coli (strain K12)) (UniProt P0AGE0). Kind of test: SSB-ssDNA binding inhibitors – biochemical, fluorescence polarization, NIH Clinical Collection, counter-screen for HCV NS3 helicase inhibitor project (AID 743271; in the data active = inhibition above about 28%). The settings on record: E. coli SSB-DNA binding, hits give high values, concentration not given here.
A short description of test [12]: compounds distorting NS3 helicase fluorescence signal – biochemical, NIH Clinical Collection, artefact control for HCV NS3 helicase inhibitor project (AID 743272).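 Also: HCV NS3 helicase with a Cy5 labelled single stranded DNA probe.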 Particulars: fluorescence interference counterscreen, HCV NS3 helicase assay; hits give low values.
In another test the test system is F380Y/beta4. Kind of test: BK channel mutant inhibitors and activators – cell-based, U2OS BacMam, thallium flux, beta subunits, selectivity assay, profiling panel (AID 1259406;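 active = thallium flux through the channel raised or lowered by more than 3 SD from vehicle-only wells, actives on both sides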;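 also: initial slope of Thallos dye fluorescence rise after thallium is added; log ratio against the mean of 0.3% DMSO vehicle wells on the same plate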). The settings on record: U2OS BacMam BK variants, at 30 µM.
The next test deals with R275C/beta4. The description is as above. Particulars: U2OS BacMam BK variants, at 30 µM.
Test [13] has as its target Calcium-activated potassium channel subunit alpha-1 (Homo sapiens) + Leucine-rich repeat-containing protein 26 (Homo sapiens) (UniProt Q12791+Q2I0M4). The description is as above. The settings on record: U2OS BacMam BK variants, F380Y/Slo1WT/gamma1, at 30 µM.
For test [14], the system named is Neuropilin-2 / VEGF-C interaction (human). Kind of test: small molecules blocking Neuropilin-2/VEGF-C interaction – biochemical, microplate binding format, z-score (AID 743281). Particulars: microplate NRP2/VEGF-C binding assay; hits give low values.

“And” between values parts separate entries of the source, which are not always exact repeats. Equal entries are not always repeated. Values without a mark were called inactive. Results filed as inconclusive are left out. The source made the active and inactive calls. Unless noted, no rule for the calls is given here.

Calcium-activated potassium channel subunit alpha-1 (Homo sapiens) + Leucine-rich repeat-containing protein 26 (Homo sapiens), sequence (Q2I0M4 whole entry, looked up, one chain of several): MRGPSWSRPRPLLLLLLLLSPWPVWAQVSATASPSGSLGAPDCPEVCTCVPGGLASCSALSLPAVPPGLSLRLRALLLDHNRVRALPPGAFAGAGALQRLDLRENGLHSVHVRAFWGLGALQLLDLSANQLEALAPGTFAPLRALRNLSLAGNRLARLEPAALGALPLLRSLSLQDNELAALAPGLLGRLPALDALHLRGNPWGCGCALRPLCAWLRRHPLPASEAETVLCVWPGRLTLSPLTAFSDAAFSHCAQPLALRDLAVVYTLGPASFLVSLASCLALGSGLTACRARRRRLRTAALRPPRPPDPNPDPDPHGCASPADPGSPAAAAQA

As to `CN(C)[C@@H]1C(=O)C(C(N)=O)=C(O)[C@@]2(O)C(=O)C3=C(O)c4c(O)cccc4[C@@](C)(O)[C@H]3C[C@@H]12`, the molecule was called inactive in test [1], in test [2], in test [3], in test [4], in test [5] and in test [6]. In addition, in test [7], the call was inactive.
In the case of `O=C(CCCN1CCC2(CC1)C(=O)NCN2c1ccccc1)c1ccc(F)cc1`, in test [8], the remaining activity is 101%.
On the same count and under the same terms, in the case of `O=c1[nH]oc2c1CCNC2` it was 79%; in that of `NCC(O)c1ccc(O)cc1` (configuration not stated), 96.2%.
Turning to `O=C(O)c1nn(Cc2ccc(Cl)cc2Cl)c2ccccc12`, in test [8], the remaining activity is 90.4%. The molecule was called inactive in test [1], in test [2], in test [4], in test [5], in test [6] and in test [7].
For `O=c1[nH]c2ccccc2n1CCCN1CCC(n2c(=O)[nH]c3cc(Cl)ccc32)CC1`, in [8], the remaining activity was 103%. The call in test [1], in [2], in [3], in test [5] and in test [7] was inactive.
Take `O=c1[nH]c2ccccc2n1C1CCN(CCCC(c2ccc(F)cc2)c2ccc(F)cc2)CC1`: the remaining activity in test [8] is 106%.
Consider `Clc1ccc(COC(Cn2ccnc2)c2ccc(Cl)cc2Cl)cc1` (configuration not stated), for which the figures for the fluorescence ratio in [9] and in test [12] were 1.02 and 0.94, respectively. The values for the inhibition in test [10] and in [11] were 3.18% and 4.1%, respectively. The log fold change Tl+ flux in the test with F380Y/beta4 was -0.321 (active); in the test on R275C/beta4 it was 0.279 (active).
With `CN(C)[C@@H]1C(=O)C(C(N)=O)=C(O)[C@@]2(O)C(=O)C3=C(O)c4c(O)cccc4[C@@](C)(O)[C@H]3[C@H](O)[C@@H]12`, the fluorescence ratio in test [9] was 1.03; in test [12], 0.85. The figures for the inhibition in test [10] and in test [11] were -4.09% and 4.86%, respectively. In addition, the result in test [1], in [2], in test [3], in test [4], in [5] and in test [6] was inactive. In [7], the outcome was inactive. For the same molecule, the log fold change Tl+ flux in the test on F380Y/beta4 was -0.0391; in test [13], 0.0226; with R275C/beta4, 0.0299.
On to `CCC1(c2ccc(N)cc2)CCC(=O)NC1=O` (configuration not stated), for which the figures for the fluorescence ratio in test [9] and in test [12] were 1.03 and 1.04, respectively. In addition, the values for the inhibition in [10] and in test [11] were -2.27% and -2%, respectively. In addition, the result in [1], in test [2], in [4], in test [5], in test [6] and in test [7] was inactive. Also, the log fold change Tl+ flux in the test with F380Y/beta4 is -0.00944; in test [13], -0.0199; in the test on R275C/beta4, 0.0132.
For `N[C@@H](Cc1ccc(N(CCCl)CCCl)cc1)C(=O)O`, the AC50 in test [1] was 4170 nM (active); in test [3] it was 23500 nM (active); in test [4], 13200 nM (active). In [7], the IC50 was 29500 nM (active).
For the molecule `CCC1(C2=NCCN2)Cc2ccccc2O1` (configuration not stated), the remaining activity in [8] is 98.6%.
Take `c1ccc2nc(N3CCNCC3)ccc2c1`: the remaining activity in test [8] is 102%.
Turning to `COc1ccc(C(CN(C)C)C2(O)CCCCC2)cc1` (configuration not stated), the fluorescence ratio is 1.07 in [9] and 0.93 in test [12]. Further, the inhibition is -2.77% in test [10] and 1.44% in [11]. Moreover, in test [14], the z-score is 0.57. Further, the outcome in [2], in test [3], in test [4] and in [5] was inactive. Moreover, the log fold change Tl+ flux is 0.00869 in the test with F380Y/beta4, -0.00535 in test [13] and 0.0192 in the test on R275C/beta4.
As for `CC(NC(C)(C)C)C(=O)c1cccc(Cl)c1` (configuration not stated), the fluorescence ratio in test [9] was 1.04 and 1.06; in test [12] it was 1. Also, the inhibition in test [10] was -3.56% and 3.56%; in test [11], -3.18% and 3.75%. The z-score in test [14] is -0.243 and -0.0135. In addition, the molecule was called inactive in test [1], in test [2], in [3], in test [4], in test [5] and in [6]. Besides, in test [7], the molecule was classed as inactive. Besides, the log fold change Tl+ flux with F380Y/beta4 was -0.0339 and 0.00749; in test [13] it was -0.0374 and -0.0597; with R275C/beta4, -0.00901 and 0.0176.
For the molecule `C[C@@H]1CC[C@H]2[C@@H](C)C(=O)O[C@@H]3O[C@@]4(C)CC[C@@H]1[C@]32OO4`, in [8], the remaining activity was 94.3%. Moreover, the result in [1], in test [2], in test [3], in test [5], in test [6] and in [7] was inactive.
As for `C[C@@H]1O[C@@H](O[C@H]2C[C@@H](O)[C@]3(CO)[C@H]4[C@H](O)C[C@]5(C)[C@@H](C6=CC(=O)OC6)CC[C@]5(O)[C@@H]4CC[C@]3(O)C2)[C@H](O)[C@H](O)[C@H]1O`, the AC50 is 52.5 nM (active) in test [1]; 13.2 nM (active) in test [2]; 6.62 nM (active) in test [3]; 14.8 nM (active) in [4]; 29.6 nM (active) in test [5]; 18.6 nM (active) in [6].
Take `C=C(C)[C@H]1CN[C@H](C(=O)O)[C@H]1CC(=O)O`: the remaining activity in test [8] was 116%.
In the case of `N[C@@H]1C[C@H]1c1ccccc1`, in test [8], the remaining activity was 124%. Further, the molecule was classed as inactive in test [1], in test [2], in test [3], in test [4], in test [5] and in test [6]. The molecule was called inactive in test [7].
